Laboratory results: PubChem BioAssay (NCI)
The panel holds about 83,000 compounds, 20% with a hit somewhere; the sample as a whole holds those more often.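 The endpoint reported here, percent growth, reads 100 for growth as untreated, 0 for no net growth and -100 for all cells dead.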 The source made the active and inactive calls. The calls were made as follows: active = growth percent below 10; inactive = the rest.

Legend:
Experiment in all cases: NCI-60 one-dose screen, 48 h (100 = growth as untreated, 0 = no growth, -100 = all killed)
Details in all cases: 10 µM unless noted
SK-MEL-2 melanoma = test system: SK-MEL-2 melanoma
EKVX NSCLC = test system: EKVX NSCLC
SN12C renal = test system: SN12C renal
UO-31 renal = test system: UO-31 renal
TK-10 renal = test system: TK-10 renal
ACHN renal = test system: ACHN renal
CAKI-1 renal = test system: CAKI-1 renal
A498 renal = test system: A498 renal
CCRF-CEM leukemia = test system: CCRF-CEM leukemia
MOLT-4 leukemia = test system: MOLT-4 leukemia
RPMI-8226 leukemia = test system: RPMI-8226 leukemia
OVCAR-8 ovarian = test system: OVCAR-8 ovarian
OVCAR-5 ovarian = test system: OVCAR-5 ovarian
OVCAR-4 ovarian = test system: OVCAR-4 ovarian
SK-OV-3 ovarian = test system: SK-OV-3 ovarian
IGROV1 ovarian = test system: IGROV1 ovarian
OVCAR-3 ovarian = test system: OVCAR-3 ovarian
HS 578T breast = test system: HS 578T breast
NCI/ADR-RES ovarian = test system: NCI/ADR-RES ovarian
SR leukemia = test system: SR leukemia

Measured: growth

Cc1ccc(-c2nn(C)c(=O)c3noc(-c4ccc(C)cc4)c23)cc1
inactive: EKVX NSCLC 56.5% | SN12C renal 44.1% | UO-31 renal 41.7% | TK-10 renal 47.4% | ACHN renal 43.5% | CAKI-1 renal 37.7% | A498 renal 25.6% | CCRF-CEM leukemia 18.9% | MOLT-4 leukemia 55.8% | RPMI-8226 leukemia 20.4% | OVCAR-8 ovarian 43.8% | OVCAR-5 ovarian 57.4% | OVCAR-4 ovarian 61.4% | SK-OV-3 ovarian 26.7% | IGROV1 ovarian 48.2% | HS 578T breast 28% | NCI/ADR-RES ovarian 30.4%
active: SK-MEL-2 melanoma 9.26% | OVCAR-3 ovarian 8.74%

OC(c1ccccc1)C(NC(Cc1ccccc1)c1ccccc1)c1ccccc1 (stereo not given)
inactive: SK-MEL-2 melanoma 93.1% | EKVX NSCLC 92% | SN12C renal 87.1% | UO-31 renal 72.2% | TK-10 renal 92.2% | ACHN renal 90.7% | CAKI-1 renal 77.4% | A498 renal 74.6% | CCRF-CEM leukemia 93.3% | MOLT-4 leukemia 71.2% | SR leukemia 91.4% | OVCAR-5 ovarian 90.8% | OVCAR-4 ovarian 89.1% | SK-OV-3 ovarian 91.7% | IGROV1 ovarian 67% | OVCAR-3 ovarian 96.9% | HS 578T breast 92.2% | NCI/ADR-RES ovarian 82.6%

FC(F)(F)c1cc(Nc2ccc3c(OCCCN4CCOCC4)cccc3n2)ccc1Cl
inactive: SK-MEL-2 melanoma 99.6% | EKVX NSCLC 48.8% | SN12C renal 66.9% | UO-31 renal 51% | TK-10 renal 76.6% | ACHN renal 50.7% | CAKI-1 renal 55.9% | A498 renal 67.1% | CCRF-CEM leukemia 24.8% | MOLT-4 leukemia 18.3% | RPMI-8226 leukemia 13.4% | OVCAR-8 ovarian 75.5% | OVCAR-5 ovarian 50.5% | OVCAR-4 ovarian 55.4% | SK-OV-3 ovarian 78.5% | IGROV1 ovarian 48.4% | OVCAR-3 ovarian 60.9% | HS 578T breast 55% | NCI/ADR-RES ovarian 56.2%

CCOC(=O)Cn1c(=O)c2c(c3ccccc3n2C)n2nnc(-c3ccccc3)c12
inactive: SK-MEL-2 melanoma 98.3% | EKVX NSCLC 95.1% | SN12C renal 118% | UO-31 renal 74.9% | TK-10 renal 120% | ACHN renal 97.3% | CAKI-1 renal 96.8% | A498 renal 127% | CCRF-CEM leukemia 282% | MOLT-4 leukemia 92.8% | RPMI-8226 leukemia 136% | OVCAR-8 ovarian 106% | OVCAR-5 ovarian 70.9% | OVCAR-4 ovarian 104% | SK-OV-3 ovarian 103% | IGROV1 ovarian 68.7% | OVCAR-3 ovarian 109% | HS 578T breast 107% | NCI/ADR-RES ovarian 102%

O=C1c2ccccc2NC(n2sc3ccccc3c2=O)N1c1ccccc1 (stereo not given)
inactive: SK-MEL-2 melanoma 99.5% | EKVX NSCLC 85.5% | SN12C renal 98.4% | UO-31 renal 78.4% | TK-10 renal 109% | ACHN renal 99.6% | CAKI-1 renal 93.9% | A498 renal 89.2% | CCRF-CEM leukemia 104% | MOLT-4 leukemia 99.4% | SR leukemia 87.4% | OVCAR-5 ovarian 110% | OVCAR-4 ovarian 98.5% | SK-OV-3 ovarian 103% | IGROV1 ovarian 96.5% | OVCAR-3 ovarian 101% | HS 578T breast 106% | NCI/ADR-RES ovarian 95%

N#C/C(=C\c1cccc2cnccc12)n1nnc2cccc(F)c21
inactive: SK-MEL-2 melanoma 52.8% | EKVX NSCLC 24.9% | SN12C renal 17.7% | UO-31 renal 41.4% | TK-10 renal 34.4% | ACHN renal 16.9% | CAKI-1 renal 41.5% | A498 renal 67.7% | CCRF-CEM leukemia 17.6% | MOLT-4 leukemia 26.2% | OVCAR-8 ovarian 41.7% | OVCAR-5 ovarian 31.8% | OVCAR-4 ovarian 38.7% | SK-OV-3 ovarian 90.2% | IGROV1 ovarian 26.5% | OVCAR-3 ovarian 35.3% | HS 578T breast 47.1% | NCI/ADR-RES ovarian 23.8%
active: RPMI-8226 leukemia 6.88%

COc1cccc2nc3n(c12)C(c1c(F)cccc1F)SC3 (stereo not given)
inactive: SK-MEL-2 melanoma 86.2% | EKVX NSCLC 101% | SN12C renal 100% | UO-31 renal 77.6% | TK-10 renal 115% | ACHN renal 92.7% | CAKI-1 renal 106% | A498 renal 103% | CCRF-CEM leukemia 89.5% | MOLT-4 leukemia 87% | RPMI-8226 leukemia 70.4% | OVCAR-8 ovarian 103% | OVCAR-5 ovarian 80.8% | OVCAR-4 ovarian 97.4% | SK-OV-3 ovarian 101% | OVCAR-3 ovarian 132% | HS 578T breast 92.7% | NCI/ADR-RES ovarian 95.7%
active: IGROV1 ovarian 7.38%

CC(=O)N1N=C(c2ccc(Nc3nc(Nc4ccc(F)cc4)nc(Nc4ccc(Cl)cc4)n3)cc2)CC1c1ccc(Cl)cc1 (stereo not given)
inactive: SK-MEL-2 melanoma 109% | EKVX NSCLC 87.3% | SN12C renal 107% | UO-31 renal 56.8% | TK-10 renal 110% | ACHN renal 83.1% | CAKI-1 renal 83% | A498 renal 88.9% | CCRF-CEM leukemia 110% | MOLT-4 leukemia 98.2% | SR leukemia 102% | OVCAR-5 ovarian 95.1% | SK-OV-3 ovarian 97.2% | IGROV1 ovarian 66.1% | OVCAR-3 ovarian 123% | HS 578T breast 95.8% | NCI/ADR-RES ovarian 91.1%

CN1CCN(c2ccc(-c3cnc4c(-c5csc6ccccc56)cnn4c3)cc2)CC1
active: SK-MEL-2 melanoma -32.8% | SN12C renal 0.637% | UO-31 renal -89.4% | TK-10 renal -18.7% | ACHN renal -82.4% | CAKI-1 renal -13.9% | A498 renal -55.5% | RPMI-8226 leukemia -16.7% | OVCAR-8 ovarian -29% | OVCAR-5 ovarian 7.38% | IGROV1 ovarian 5.7% | OVCAR-3 ovarian -68.6% | HS 578T breast -28.4% | NCI/ADR-RES ovarian -20.8%
inactive: EKVX NSCLC 22% | CCRF-CEM leukemia 16.8% | MOLT-4 leukemia 16.2% | OVCAR-4 ovarian 11.9% | SK-OV-3 ovarian 81.1%

CCOC(=O)CC1C(COC(=O)NC)OC(n2cnc3c(NC(=O)Nc4ccccc4)ncnc32)C1O[Si](C)(C)C(C)(C)C (stereo not given)
inactive: SK-MEL-2 melanoma 60% | EKVX NSCLC 67.5% | SN12C renal 34.8% | UO-31 renal 41.9% | TK-10 renal 87.7% | ACHN renal 25.8% | CAKI-1 renal 60.8% | A498 renal 77.4% | CCRF-CEM leukemia 57.4% | MOLT-4 leukemia 34.3% | RPMI-8226 leukemia 39.7% | OVCAR-8 ovarian 74% | OVCAR-5 ovarian 94.2% | OVCAR-4 ovarian 41.6% | SK-OV-3 ovarian 94.9% | IGROV1 ovarian 49.1% | OVCAR-3 ovarian 51.1% | HS 578T breast 57.1% | NCI/ADR-RES ovarian 48.1%

C#C[C@]1(O)CC[C@H]2[C@@H]3CC=C4c5sc(Nc6cc(F)ccc6F)nc5CC[C@]4(C)[C@H]3CC[C@@]21C
inactive: EKVX NSCLC 23.9% | TK-10 renal 18.5% | OVCAR-8 ovarian 18.4% | OVCAR-4 ovarian 23%
active: SK-MEL-2 melanoma -6.68% | SN12C renal -43.1% | UO-31 renal -98.3% | ACHN renal -68.2% | CAKI-1 renal -31.5% | A498 renal -13.4% | CCRF-CEM leukemia 4.58% | MOLT-4 leukemia 6.12% | RPMI-8226 leukemia -28.3% | OVCAR-5 ovarian 2.88% | SK-OV-3 ovarian -1.09% | IGROV1 ovarian -33.5% | OVCAR-3 ovarian -22.7% | HS 578T breast -10.8% | NCI/ADR-RES ovarian 7.49%

CCOC(=O)Cn1c(C)c(/C=N/NC(=O)c2cc3c(ccc4ccccc43)o2)c2ccccc21
active: A498 renal -6.48% | SK-OV-3 ovarian 6.12% | OVCAR-3 ovarian 0.688% | NCI/ADR-RES ovarian 8.7%
inactive: SK-MEL-2 melanoma 44.1% | EKVX NSCLC 41.1% | SN12C renal 34.4% | UO-31 renal 40.2% | TK-10 renal 58.8% | ACHN renal 28.4% | CAKI-1 renal 47.1% | CCRF-CEM leukemia 11.3% | MOLT-4 leukemia 18.7% | RPMI-8226 leukemia 10.6% | OVCAR-8 ovarian 15.5% | OVCAR-5 ovarian 40% | OVCAR-4 ovarian 51% | IGROV1 ovarian 26.3% | HS 578T breast 34.7%

CCN1C(=O)N(CC)C2Nn3c(s/c(=C\c4ccc([N+](=O)[O-])cc4)c3=O)=NC21 (stereo not given)
inactive: SK-MEL-2 melanoma 110% | EKVX NSCLC 73.3% | SN12C renal 79.7% | UO-31 renal 55.1% | TK-10 renal 69.9% | ACHN renal 74.9% | CAKI-1 renal 79.8% | A498 renal 53.2% | CCRF-CEM leukemia 40.6% | MOLT-4 leukemia 61.7% | RPMI-8226 leukemia 51.8% | OVCAR-8 ovarian 66.7% | OVCAR-5 ovarian 82.5% | OVCAR-4 ovarian 14.2% | SK-OV-3 ovarian 105% | IGROV1 ovarian 17.3% | OVCAR-3 ovarian 11.6% | HS 578T breast 83.4% | NCI/ADR-RES ovarian 23.4%

O=C(/C=C/c1sc(Cl)nc1Cl)c1ccc(Br)cc1
inactive: SK-MEL-2 melanoma 96.4% | EKVX NSCLC 96.5% | SN12C renal 41.7% | UO-31 renal 80.2% | TK-10 renal 92.3% | ACHN renal 75.6% | CAKI-1 renal 87.1% | A498 renal 92.2% | CCRF-CEM leukemia 29.9% | MOLT-4 leukemia 29.9% | RPMI-8226 leukemia 30.9% | OVCAR-8 ovarian 90% | OVCAR-5 ovarian 95.3% | OVCAR-4 ovarian 108% | SK-OV-3 ovarian 105% | IGROV1 ovarian 68.5% | OVCAR-3 ovarian 40% | HS 578T breast 93.5% | NCI/ADR-RES ovarian 104%

NC[C@@H]1O[C@H](O[C@@H]2[C@@H](CO)OC(O[C@@H]3[C@@H](O)[C@H](N)C[C@H](N)[C@H]3OC3O[C@H](CN)[C@@H](O)[C@H](O)[C@H]3N)[C@@H]2O)[C@H](N)[C@@H](O)[C@@H]1O (stereo not given in full)
inactive: SK-MEL-2 melanoma 125% | EKVX NSCLC 98.4% | SN12C renal 117% | UO-31 renal 109% | TK-10 renal 120% | ACHN renal 105% | CAKI-1 renal 99.5% | A498 renal 108% | CCRF-CEM leukemia 97.5% | MOLT-4 leukemia 112% | RPMI-8226 leukemia 104% | OVCAR-8 ovarian 98% | OVCAR-5 ovarian 104% | OVCAR-4 ovarian 107% | SK-OV-3 ovarian 119% | IGROV1 ovarian 110% | OVCAR-3 ovarian 111% | HS 578T breast 111% | NCI/ADR-RES ovarian 105%

Nc1nc(Cl)cc(=O)n1Cc1ccccc1
inactive: SK-MEL-2 melanoma 105% | EKVX NSCLC 94.1% | SN12C renal 90.9% | UO-31 renal 82.9% | TK-10 renal 92.7% | ACHN renal 107% | CAKI-1 renal 85.3% | A498 renal 99.4% | CCRF-CEM leukemia 98.7% | MOLT-4 leukemia 86.8% | RPMI-8226 leukemia 100% | OVCAR-8 ovarian 92.1% | OVCAR-5 ovarian 91% | OVCAR-4 ovarian 97.1% | SK-OV-3 ovarian 103% | IGROV1 ovarian 115% | OVCAR-3 ovarian 103% | HS 578T breast 135% | NCI/ADR-RES ovarian 91.9%
